# According to the supplement of paper PMC9794691:
# ± gives the standard deviation of the averaged measurements.
# Tested on: PC9
# Assay: area under confluence curve of osimertinib + compound combination regimen (DTP regrowth); compare to osimertinib-only DTP control AUC of the same experiment (AUC (confluence x time, arbitrary))
# Procedure: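 compare to osimertinib-only DTP control AUC of the same experiment; Long-term drug-tolerant persister (DTP) screen in EGFR-mutant NSCLC cell lines in 48-well plates. The test compound was given at one fixed dose with osimertinib, either upfront (from day 0 to the DTP stage at 10-21 days, then drug-free medium) or sequentially (osimertinib alone to the DTP stage, then the test compound). IncuCyte confluence was tracked until osimertinib-only controls regrew, and AUC was computed in Prism. AUC scale depends on experiment duration, so each row carries the same-experiment osimertinib-only DTP and DMSO control AUCs; combination activity = control minus combo AUC. Osimertinib dose not stated.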
# [1] = test compound dose 1000 nM, dosing schedule: sequential, osimertinib-only DTP control AUC in same experiment: 15163, DMSO control AUC in same experiment: 28684
# [2] = test compound dose 1000 nM, dosing schedule: upfront, osimertinib-only DTP control AUC in same experiment: 21337, DMSO control AUC in same experiment: 28684
structure (smiles),measurement,setting,value
NC(=O)Nc1cc(-c2cccc(F)c2)sc1C(=O)N[C@H]1CCCNC1 + C=CC(=O)Nc1cc(Nc2nccc(-c3cn(C)c4ccccc34)n2)c(OC)cc1N(C)CCN(C)C [osimertinib],area under confluence curve,"test compound dose 5 nM, dosing schedule: sequential, osimertinib-only DTP control AUC in same experiment: 7760, DMSO control AUC in same experiment: 29563",4940
same,area under confluence curve,"test compound dose 5 nM, dosing schedule: upfront, osimertinib-only DTP control AUC in same experiment: 11798, DMSO control AUC in same experiment: 29563",9410
C[C@@]1(C(=O)Nc2ccc(F)nc2)CCCN1c1nc(Nc2cc(C3CC3)n[nH]2)c2cccn2n1 + C=CC(=O)Nc1cc(Nc2nccc(-c3cn(C)c4ccccc34)n2)c(OC)cc1N(C)CCN(C)C [osimertinib],area under confluence curve,"test compound dose 100 nM, dosing schedule: sequential, osimertinib-only DTP control AUC in same experiment: 1963, DMSO control AUC in same experiment: 30580",219 ± 17
same,area under confluence curve,"test compound dose 100 nM, dosing schedule: sequential, osimertinib-only DTP control AUC in same experiment: 12502, DMSO control AUC in same experiment: 49143",7400
same,area under confluence curve,"test compound dose 100 nM, dosing schedule: sequential, osimertinib-only DTP control AUC in same experiment: 14708, DMSO control AUC in same experiment: 21341",3460
same,area under confluence curve,"test compound dose 100 nM, dosing schedule: upfront, osimertinib-only DTP control AUC in same experiment: 8618, DMSO control AUC in same experiment: 30580",4520 ± 430
same,area under confluence curve,"test compound dose 100 nM, dosing schedule: upfront, osimertinib-only DTP control AUC in same experiment: 21313, DMSO control AUC in same experiment: 21341",7730
same,area under confluence curve,"test compound dose 100 nM, dosing schedule: upfront, osimertinib-only DTP control AUC in same experiment: 28310, DMSO control AUC in same experiment: 49143",13100
COC(=O)c1ccc([C@H]2c3[nH]c4ccccc4c3C[C@H](C(=O)OC)N2C(=O)CCl)cc1 + C=CC(=O)Nc1cc(Nc2nccc(-c3cn(C)c4ccccc34)n2)c(OC)cc1N(C)CCN(C)C [osimertinib],area under confluence curve,"test compound dose 100 nM, dosing schedule: sequential, osimertinib-only DTP control AUC in same experiment: 8716, DMSO control AUC in same experiment: 45737",655
same,area under confluence curve,"test compound dose 100 nM, dosing schedule: sequential, osimertinib-only DTP control AUC in same experiment: 10175, DMSO control AUC in same experiment: 27958",1250
same,area under confluence curve,"test compound dose 100 nM, dosing schedule: sequential, osimertinib-only DTP control AUC in same experiment: 14030, DMSO control AUC in same experiment: 30326",1840
same,area under confluence curve,"test compound dose 100 nM, dosing schedule: upfront, osimertinib-only DTP control AUC in same experiment: 11096, DMSO control AUC in same experiment: 45737",12700
same,area under confluence curve,"test compound dose 100 nM, dosing schedule: upfront, osimertinib-only DTP control AUC in same experiment: 16134, DMSO control AUC in same experiment: 27958",13900
same,area under confluence curve,"test compound dose 100 nM, dosing schedule: upfront, osimertinib-only DTP control AUC in same experiment: 20885, DMSO control AUC in same experiment: 30326",13600
CCN1CCN(Cc2ccc(Nc3ncc(F)c(-c4cc(F)c5nc(C)n(C(C)C)c5c4)n3)nc2)CC1 [Abemaciclib] + C=CC(=O)Nc1cc(Nc2nccc(-c3cn(C)c4ccccc34)n2)c(OC)cc1N(C)CCN(C)C [osimertinib],area under confluence curve,"test compound dose 100 nM, dosing schedule: sequential, osimertinib-only DTP control AUC in same experiment: 10725, DMSO control AUC in same experiment: 30578",2310
same,area under confluence curve,"test compound dose 100 nM, dosing schedule: sequential, osimertinib-only DTP control AUC in same experiment: 15163, DMSO control AUC in same experiment: 28684",7750
same,area under confluence curve,"test compound dose 100 nM, dosing schedule: sequential, osimertinib-only DTP control AUC in same experiment: 23366, DMSO control AUC in same experiment: 88996",7100
same,area under confluence curve,"test compound dose 100 nM, dosing schedule: upfront, osimertinib-only DTP control AUC in same experiment: 10245, DMSO control AUC in same experiment: 30578",6070
same,area under confluence curve,"test compound dose 100 nM, dosing schedule: upfront, osimertinib-only DTP control AUC in same experiment: 21337, DMSO control AUC in same experiment: 28684",15800
same,area under confluence curve,"test compound dose 100 nM, dosing schedule: upfront, osimertinib-only DTP control AUC in same experiment: 29852, DMSO control AUC in same experiment: 88996",6410
CN(C)CCCOc1ccc(-c2ccc3ncc4c(c3c2)n(C2CCOCC2)c(=O)n4C)cn1 + C=CC(=O)Nc1cc(Nc2nccc(-c3cn(C)c4ccccc34)n2)c(OC)cc1N(C)CCN(C)C [osimertinib],area under confluence curve,"test compound dose 300 nM, dosing schedule: sequential, osimertinib-only DTP control AUC in same experiment: 7760, DMSO control AUC in same experiment: 29563",4600
same,area under confluence curve,"test compound dose 300 nM, dosing schedule: sequential, osimertinib-only DTP control AUC in same experiment: 15001, DMSO control AUC in same experiment: 22064",14800
same,area under confluence curve,"test compound dose 300 nM, dosing schedule: sequential, osimertinib-only DTP control AUC in same experiment: 15044, DMSO control AUC in same experiment: 30604",3980
same,area under confluence curve,"test compound dose 300 nM, dosing schedule: upfront, osimertinib-only DTP control AUC in same experiment: 11798, DMSO control AUC in same experiment: 29563",5590
same,area under confluence curve,"test compound dose 300 nM, dosing schedule: upfront, osimertinib-only DTP control AUC in same experiment: 20672, DMSO control AUC in same experiment: 30604",5990
same,area under confluence curve,"test compound dose 300 nM, dosing schedule: upfront, osimertinib-only DTP control AUC in same experiment: 24924, DMSO control AUC in same experiment: 22064",22400
CN1CCN(CCOc2cc(OC3CCOCC3)c3c(Nc4c(Cl)ccc5c4OCO5)ncnc3c2)CC1 [Saracatinib] + C=CC(=O)Nc1cc(Nc2nccc(-c3cn(C)c4ccccc34)n2)c(OC)cc1N(C)CCN(C)C [osimertinib],area under confluence curve,"test compound dose 300 nM, dosing schedule: sequential, osimertinib-only DTP control AUC in same experiment: 9267, DMSO control AUC in same experiment: 19507",4570
same,area under confluence curve,"test compound dose 300 nM, dosing schedule: sequential, osimertinib-only DTP control AUC in same experiment: 12589, DMSO control AUC in same experiment: 28243",8930
same,area under confluence curve,"test compound dose 300 nM, dosing schedule: upfront, osimertinib-only DTP control AUC in same experiment: 10534, DMSO control AUC in same experiment: 19507",1600
same,area under confluence curve,"test compound dose 300 nM, dosing schedule: upfront, osimertinib-only DTP control AUC in same experiment: 16088, DMSO control AUC in same experiment: 28243",16200
CCn1cc(-c2cccc(C(F)(F)F)c2)c2sc(C(=N)NC3CCS(=O)(=O)CC3)cc2c1=O + C=CC(=O)Nc1cc(Nc2nccc(-c3cn(C)c4ccccc34)n2)c(OC)cc1N(C)CCN(C)C [osimertinib],area under confluence curve,"test compound dose 1000 nM, dosing schedule: sequential, osimertinib-only DTP control AUC in same experiment: 4730, DMSO control AUC in same experiment: 72888",4010
same,area under confluence curve,"test compound dose 1000 nM, dosing schedule: upfront, osimertinib-only DTP control AUC in same experiment: 8775, DMSO control AUC in same experiment: 72888",6420
CN1CCN(c2nc(C3=C(c4c[nH]c5ccccc45)C(=O)NC3=O)c3ccccc3n2)CC1 [Sotrastaurin] + C=CC(=O)Nc1cc(Nc2nccc(-c3cn(C)c4ccccc34)n2)c(OC)cc1N(C)CCN(C)C [osimertinib],area under confluence curve,"test compound dose 1000 nM, dosing schedule: sequential, osimertinib-only DTP control AUC in same experiment: 10175, DMSO control AUC in same experiment: 27958",9060
same,area under confluence curve,"test compound dose 1000 nM, dosing schedule: upfront, osimertinib-only DTP control AUC in same experiment: 16134, DMSO control AUC in same experiment: 27958",10800
CCn1nc(C2CCN(C(=O)CCO)CC2)nc1-c1cnc(N)c(-c2nnc(C(C)(C)C)o2)n1 + C=CC(=O)Nc1cc(Nc2nccc(-c3cn(C)c4ccccc34)n2)c(OC)cc1N(C)CCN(C)C [osimertinib],area under confluence curve,"test compound dose 1000 nM, dosing schedule: sequential, osimertinib-only DTP control AUC in same experiment: 12535, DMSO control AUC in same experiment: 43316",3140
same,area under confluence curve,[1],9440
same,area under confluence curve,"test compound dose 1000 nM, dosing schedule: upfront, osimertinib-only DTP control AUC in same experiment: 15354, DMSO control AUC in same experiment: 43316",5490
same,area under confluence curve,[2],15400
COc1cc2nc(C)nc(N[C@H](C)c3cc(N)cc(C(F)(F)F)c3)c2cc1O[C@H]1CCOC1 + C=CC(=O)Nc1cc(Nc2nccc(-c3cn(C)c4ccccc34)n2)c(OC)cc1N(C)CCN(C)C [osimertinib],area under confluence curve,[1],11600
same,area under confluence curve,[2],11000
